Several values for one entry are separate records, joined by “and”; a condition that tells them apart may be missing. Equal values may be shown once.

The assay deals with HNSC. The experiment in a line: growth inhibition (% activity, log2 RLU normalised to DMSO / staurosporine); higher = more growth inhibition. As to conditions: 33 µM. In short, it runs like this:
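The growth-inhibition value is the median over replicates. pHGG cell lines and H9-derived neural stem cells on Geltrex-coated 384-well plates received approved drugs by pin tool at a single final concentration of about 33 μM, in triplicate, for 7 days at 37 °C, 5% CO2. CellTiter-Glo luminescence was log2-transformed and normalised per plate to % activity between solvent and positive control wells.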
`O=C(O)c1cccnc1Nc1cccc(C(F)(F)F)c1`: the growth inhibition was -1.26%.
The result for `C=C(c1ccc(C(=O)O)cc1)c1cc2c(cc1C)C(C)(C)CCC2(C)C` reads 14.6%; that for `CC1(C)S[C@@H]2[C@H](NC(=O)Cc3ccccc3)C(=O)N2[C@H]1C(=O)O`, 1.53%; that for `Cc1cn(C2C=CC(CO)O2)c(=O)[nH]c1=O` (centres undefined), 1.41%.
Turning to `CC(C)(C)C(=O)C(Oc1ccc(Cl)cc1)n1ccnc1` (centres undefined), the growth inhibition was 5.37%.
The same measure for `Cc1ccc(S(=O)(=O)NC(=O)NN2CCCCCC2)cc1`: -3.09%; for `Cc1cc(C2CCCCC2)n(O)c(=O)c1`: 81.5% and 63.9%; for `OCCOCCN1CCN(C(c2ccccc2)c2ccc(Cl)cc2)CC1` (centres undefined): 4.05%.
For `Oc1c(Br)cc(Br)c2cccnc12`, the growth inhibition is -0.441%.
For `COC(=O)C1=CO[C@@H](O[C@@H]2O[C@H](CO)[C@@H](O)[C@H](O)[C@H]2O)[C@@H]2C(CO)=CC[C@H]12`, the growth inhibition is -2.11%.
The result for `CCn1cc(C(=O)O)c(=O)c2ccc(C)nc21` reads -2.82%; that for `CCOC(=O)c1ccc(N)cc1`, -1.55%.
The result for `CCCN1CCCC[C@H]1C(=O)Nc1c(C)cccc1C` reads -0.32%.
The result for `CC(C)[C@H]1CC[C@H](C(=O)N[C@H](Cc2ccccc2)C(=O)O)CC1` reads -0.0956%; that for `NS(=O)(=O)c1cc2c(cc1Cl)NC(C(Cl)Cl)NS2(=O)=O` (centres undefined), -0.78%; that for `COc1cc2c(cc1OC)CC(=O)N(CCCN(C)C[C@H]1Cc3cc(OC)c(OC)cc31)CC2`, 7.75%.
As for `CCCc1nc(C)c2c(=O)nc(-c3cc(S(=O)(=O)N4CCN(CC)CC4)ccc3OCC)[nH]n12`, the growth inhibition was -2.13%.
The result for `CCC(C)n1ncn(-c2ccc(N3CCN(c4ccc(OCC5COC(Cn6cncn6)(c6ccc(Cl)cc6Cl)O5)cc4)CC3)cc2)c1=O` (centres undefined) reads 7.95%; that for `Cc1onc(-c2ccccc2)c1-c1ccc(S(N)(=O)=O)cc1`, -0.462%; that for `C#C[C@]1(O)CC[C@H]2[C@@H]3CCC4=CC(=O)CC[C@@H]4[C@H]3CC[C@@]21C`, 6.68%.
The same measure for `N=C(N)c1ccc(N=NNc2ccc(C(=N)N)cc2)cc1`: -4.44%; for `O[C@@H]1CO[C@H]2[C@@H]1OC[C@@H]2O`: -3.92%.
The result for `CC[C@H]1OC(=O)[C@H](C)[C@@H](O[C@H]2C[C@@](C)(OC)[C@@H](O)[C@H](C)O2)[C@H](C)[C@@H](O[C@@H]2O[C@H](C)C[C@H](N(C)C)[C@H]2O)[C@](C)(O)C[C@@H](C)[C@@H]2N[C@@H](COCCOC)O[C@H]([C@H]2C)[C@]1(C)O` reads -4.19%.
In the case of `CC(C)NCC(O)COc1cccc2ccccc12` (centres undefined), the growth inhibition was -3.29%.
Consider `N#CC1(c2ccc(NC(=O)c3cccnc3NCc3ccncc3)cc2)CCCC1`, for which the growth inhibition was determined as 1.96%.
The result for `Clc1ccc2c(c1)C(N1CCNCC1)=Nc1ccccc1O2` reads 0.635%; that for `C=C1CCC(O)CC1=CC=C1CCCC2(C)C1CCC2C(C)CCCC(C)(C)O` (centres undefined), -1.74%.
The result for `CC(=O)Oc1cc(C(F)(F)F)ccc1C(=O)O` reads -4.31%.
As for `O=c1ccc2ccccc2o1`, the growth inhibition is -0.623%.
Take `Cc1c(O)c(=O)ccn1C`: the growth inhibition was -3.85%.
Turning to `CN(C)CCC=C1c2ccccc2CCc2ccccc21`, the growth inhibition came to 0.41%.
For the molecule `CC(C)(C(=O)O)c1ccc(C(O)CCCN2CCC(C(O)(c3ccccc3)c3ccccc3)CC2)cc1` (centres undefined), the growth inhibition worked out at 3.07%.
With `C[C@@H](O)[C@H]1C(=O)N2C(C(=O)OCOC(=O)C(C)(C)C)=C(SC3CN(C4=NCCS4)C3)[C@H](C)[C@H]12`, the growth inhibition is -0.363%.
The result for `Cc1c(Nc2ncccc2C(=O)O)cccc1C(F)(F)F` reads 1.18%; that for `CCCCCCCN(CC)CCCC(O)c1ccc(NS(C)(=O)=O)cc1` (centres undefined), -2.1%.
The same measure for `COc1ccccc1N1CCN(CCCNc2cc(=O)n(C)c(=O)n2C)CC1`: 0.25%.
The result for `Cc1ncc([N+](=O)[O-])n1CC(C)O` (centres undefined) reads -4.53%.
With `CC[C@H]1OC(=O)[C@H](C)[C@@H](O[C@H]2C[C@@](C)(OC)[C@@H](O)[C@H](C)O2)[C@H](C)[C@@H](O[C@@H]2O[C@H](C)C[C@H](N(C)C)[C@H]2O)[C@](C)(O)C[C@@H](C)/C(=N\OCOCCOC)[C@H](C)[C@@H](O)[C@]1(C)O`, the growth inhibition was -0.847%.
With `N=S(=O)(O)Cc1noc2ccccc12`, the growth inhibition is -4.88%.

Values taken from the supplement of paper PMC8253809.
